# Where “and” joins values, the source holds several entries; their conditions need not be identical. Equal values may be shown once. Inconclusive results are not listed. A call without a number means that no potency is given here. Some structures have more than one record in an assay (separate samples or runs), and their calls can disagree. Calls of active or inactive are those of the source. Calls follow the shape of the dose curve; as a rule, active = well fitted curve in the direction sought with a large enough effect in the repeat runs; inconclusive = weak or mixed curves; inactive = no such curve, though single readings can be large; an effect the other way counts as inactive or inconclusive.
# Assays:
# [1] = biological target: Cytochrome P450 1A2 (Homo sapiens) (UniProt P05177); test: Cytochrome P450 Family 1 Subfamily A Member 2 (CYP1A2) small molecule antagonists: luciferase reporter qHTS assay (AID 1671199); also: potency is read from the fitted curve at half-maximal effect
# Method in brief: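 CYP1A2 turnover of a luminogenic substrate was quantified after 1 h with NADPH regeneration at room temperature. Furafylline served as positive control.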
# [2] = biological target: Voltage-gated inwardly rectifying potassium channel KCNH2 (Homo sapiens) (UniProt Q12809); test: Human Ether-a-go-go-Related Gene (hERG) channel small molecule antagonists: fluorescence cell-based qHTS assay (AID 1671200);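 also: hERG-expressing U2OS cells given a thallium stimulus after FluxOR II dye loading; series mostly up to about 77 µM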
# Method in brief: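 Cell line hERG-U2OS; dye FluxOR II, 1 h RT dark; Tl+ stimulus; ex 480/em 540 nm, read each second for 2 min.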
# [3] = biological target: Cytochrome P450 3A4 (Homo sapiens) (UniProt P08684); test: Cytochrome P450 Family 3 Subfamily A Member 4 (CYP3A4) small molecule antagonists: luciferase reporter qHTS assay (AID 1671201); also: potency is read from the fitted curve at half-maximal effect
# Method in brief: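 Room-temperature assay throughout: 10 min compound–enzyme/substrate preincubation, 1 h reaction after NADPH regeneration solution, 20 min detection. Luciferin formed from proluciferin substrate is quantified by luminescence.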
# [4] = biological target: Cytochrome P450 2C9 (Homo sapiens) (UniProt P11712); test: Cytochrome P450 Family 2 Subfamily C Member 9 (CYP2C9) small molecule antagonists: luciferase reporter qHTS assay (AID 1671198); also: potency is read from the fitted curve at half-maximal effect
# Method in brief: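 P450-Glo proluciferin substrate with CYP2C9 enzyme; 10 min RT preincubation, then NADPH regeneration 1 h at 37C; luciferin detection reagent 20 min RT, luminescence in relative luminescence units.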
# Also: nearly all actives have a fitted effect of over 50% in size.
# Voltage-gated inwardly rectifying potassium channel KCNH2 (Homo sapiens), sequence (Q12809 whole entry, looked up): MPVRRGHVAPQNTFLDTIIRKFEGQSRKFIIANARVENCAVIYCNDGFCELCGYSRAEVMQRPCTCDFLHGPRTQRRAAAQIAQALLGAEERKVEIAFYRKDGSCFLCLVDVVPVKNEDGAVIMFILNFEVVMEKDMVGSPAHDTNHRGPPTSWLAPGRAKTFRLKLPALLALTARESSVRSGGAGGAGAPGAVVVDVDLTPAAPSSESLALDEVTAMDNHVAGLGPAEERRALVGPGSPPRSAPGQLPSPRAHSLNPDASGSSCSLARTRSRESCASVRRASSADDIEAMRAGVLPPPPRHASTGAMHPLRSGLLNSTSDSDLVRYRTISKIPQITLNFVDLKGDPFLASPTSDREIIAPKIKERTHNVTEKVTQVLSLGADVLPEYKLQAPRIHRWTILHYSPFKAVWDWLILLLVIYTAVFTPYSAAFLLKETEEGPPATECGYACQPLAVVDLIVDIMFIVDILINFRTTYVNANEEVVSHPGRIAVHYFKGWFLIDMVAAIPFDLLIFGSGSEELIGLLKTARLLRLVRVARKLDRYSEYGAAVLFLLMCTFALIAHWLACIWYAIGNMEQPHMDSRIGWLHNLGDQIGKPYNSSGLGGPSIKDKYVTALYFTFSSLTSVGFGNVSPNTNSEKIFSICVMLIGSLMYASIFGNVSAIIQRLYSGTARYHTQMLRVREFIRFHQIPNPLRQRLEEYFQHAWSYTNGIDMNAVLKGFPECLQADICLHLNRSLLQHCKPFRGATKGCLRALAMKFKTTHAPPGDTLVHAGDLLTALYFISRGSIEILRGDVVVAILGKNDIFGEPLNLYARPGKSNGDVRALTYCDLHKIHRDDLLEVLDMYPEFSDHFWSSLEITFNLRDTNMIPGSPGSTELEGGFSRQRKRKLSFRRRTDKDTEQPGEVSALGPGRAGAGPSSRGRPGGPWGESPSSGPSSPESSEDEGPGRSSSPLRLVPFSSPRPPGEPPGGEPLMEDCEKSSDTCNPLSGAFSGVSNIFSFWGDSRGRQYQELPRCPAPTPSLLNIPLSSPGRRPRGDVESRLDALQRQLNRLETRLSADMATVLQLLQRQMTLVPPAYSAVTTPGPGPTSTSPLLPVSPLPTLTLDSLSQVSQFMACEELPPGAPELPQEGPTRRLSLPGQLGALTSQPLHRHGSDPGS
# Cytochrome P450 1A2 (Homo sapiens), sequence (P05177 whole entry, looked up): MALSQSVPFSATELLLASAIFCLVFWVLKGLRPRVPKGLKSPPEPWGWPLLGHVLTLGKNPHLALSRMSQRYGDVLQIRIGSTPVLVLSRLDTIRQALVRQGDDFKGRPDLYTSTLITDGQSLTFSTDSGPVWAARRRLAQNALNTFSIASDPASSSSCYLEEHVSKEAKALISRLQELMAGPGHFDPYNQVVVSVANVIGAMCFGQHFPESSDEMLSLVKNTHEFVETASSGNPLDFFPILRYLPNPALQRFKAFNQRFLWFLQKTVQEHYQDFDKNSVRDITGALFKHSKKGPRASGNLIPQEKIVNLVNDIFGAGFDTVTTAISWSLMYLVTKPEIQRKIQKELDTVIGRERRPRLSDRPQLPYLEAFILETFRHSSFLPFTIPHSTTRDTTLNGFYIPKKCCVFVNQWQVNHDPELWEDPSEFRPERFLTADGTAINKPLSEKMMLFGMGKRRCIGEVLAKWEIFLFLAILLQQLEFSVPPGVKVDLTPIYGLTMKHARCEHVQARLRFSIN
# Cytochrome P450 3A4 (Homo sapiens), sequence (P08684 whole entry, looked up): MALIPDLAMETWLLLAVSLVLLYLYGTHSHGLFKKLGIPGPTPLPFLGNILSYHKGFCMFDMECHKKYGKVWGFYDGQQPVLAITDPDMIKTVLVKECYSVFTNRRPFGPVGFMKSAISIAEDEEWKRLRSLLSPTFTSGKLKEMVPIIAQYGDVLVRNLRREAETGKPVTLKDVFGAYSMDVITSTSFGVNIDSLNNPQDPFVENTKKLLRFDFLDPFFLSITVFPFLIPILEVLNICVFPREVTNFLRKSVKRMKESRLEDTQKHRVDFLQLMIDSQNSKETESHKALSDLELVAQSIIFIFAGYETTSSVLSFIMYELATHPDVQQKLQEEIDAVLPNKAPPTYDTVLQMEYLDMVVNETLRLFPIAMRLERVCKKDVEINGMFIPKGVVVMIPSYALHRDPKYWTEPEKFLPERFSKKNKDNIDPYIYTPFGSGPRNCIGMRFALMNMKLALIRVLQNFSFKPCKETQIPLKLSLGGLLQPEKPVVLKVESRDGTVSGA
# Cytochrome P450 2C9 (Homo sapiens), sequence (P11712 whole entry, looked up): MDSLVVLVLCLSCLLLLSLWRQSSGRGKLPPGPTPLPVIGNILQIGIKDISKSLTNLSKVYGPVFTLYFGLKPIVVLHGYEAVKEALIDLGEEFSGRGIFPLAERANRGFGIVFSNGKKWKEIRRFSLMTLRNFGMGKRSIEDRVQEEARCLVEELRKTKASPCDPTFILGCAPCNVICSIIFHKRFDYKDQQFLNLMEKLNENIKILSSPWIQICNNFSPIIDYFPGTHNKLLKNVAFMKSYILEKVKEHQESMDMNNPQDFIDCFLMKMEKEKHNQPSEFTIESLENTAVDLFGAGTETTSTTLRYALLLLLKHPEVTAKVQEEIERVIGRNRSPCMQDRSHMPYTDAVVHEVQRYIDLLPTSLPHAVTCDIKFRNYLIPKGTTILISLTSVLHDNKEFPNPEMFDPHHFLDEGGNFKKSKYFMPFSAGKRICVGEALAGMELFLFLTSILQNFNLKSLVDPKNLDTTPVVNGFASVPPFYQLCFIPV
Compound,Potency [1],Potency [2],Potency [3],Potency [4]
COCCOC(=O)c1ccccc1C(=O)OCCOC,22.6 µM (active) and 35.6 µM (active),inactive,inactive,–
C[C@]12CCC(=O)C=C1CC[C@@H]1[C@@H]2[C@@H](O)C[C@@]2(C)[C@H]1CC[C@]2(O)C(=O)CO,–,inactive,–,inactive
C=Cc1ccc(C)cc1,inactive,inactive,inactive,inactive
CCCCCCCCCCN,31.9 µM (active) and 31.7 µM (active),inactive,inactive,–
Nc1ccc(Cl)c(N)c1,40 µM (active) and 35.6 µM (active),inactive,11.3 µM (active) and 31.7 µM (active),–
COc1ccc(OC)cc1,–,inactive,inactive,inactive
COc1ccccc1OCC(O)CO (configuration not stated),–,inactive,–,–
O=S(=O)(O)c1ccc(N=Nc2c(O)ccc3cc(S(=O)(=O)O)ccc23)cc1,40.1 µM (active),inactive,inactive,–
O=C(O)CCCCCCCCC(=O)O,–,inactive,inactive,inactive
CCO[Si](CCC#N)(OCC)OCC,inactive,inactive,inactive,inactive
CN(C)c1ccc(Cc2ccc(N(C)C)cc2)cc1,2.26 µM (active) and 5.03 µM (active),–,35.7 µM (active) and 15.9 µM (active),12.7 µM (active) and 31.7 µM (active)
CC(C)CC(C)O (configuration not stated),–,inactive,inactive,inactive and 31.7 µM (active)
O=S(=O)(O)c1ccccc1,–,inactive,–,–
C=CCc1ccc(OC)c(OC)c1,18 µM (active) and 22.4 µM (active),inactive,inactive,–
Cc1ccc(C(C)C)c(O)c1,31.7 µM (active) and 15.5 µM (active),inactive,inactive,–
CCCCCCC=O,inactive,inactive,inactive,–
Clc1ccccn1,inactive,inactive,inactive,inactive
COc1ccc(C)cc1N,28.3 µM (active),inactive,6.86 µM (active) and 20 µM (active),–
O=[N+]([O-])c1ccc2nc[nH]c2c1,36.3 µM (active) and 39.9 µM (active),inactive,inactive,–
Cc1ccc2ncccc2c1,39.9 µM (active) and inactive,inactive,inactive,–
O=C1C(c2[nH]c3ccccc3c2O)=Nc2ccccc21,inactive and 34.7 µM (active),inactive,inactive,inactive
CCNc1cccc(C)c1,inactive,inactive,inactive,–
O=C(OCC1CCC2OC2C1)C1CCC2OC2C1 (configuration not stated),–,inactive,–,71 µM (active)
NC(=S)NNC(N)=S,inactive,inactive,inactive,35.6 µM (active)
CCCCOC(=O)c1ccc(N)cc1,–,inactive,–,–
CCOCCOCCOCCO,–,inactive,inactive,–
O=C(O)c1ccccc1C(=O)O,–,inactive,inactive,inactive
C=CC(=O)OCCC(=O)O,–,inactive,inactive,inactive
CC1(C)S[C@@H]2[C@H](NC(=O)COc3ccccc3)C(=O)N2[C@H]1C(=O)O,inactive,inactive,–,–

# From PubChem BioAssay (Tox21)
